# Screen size: about 360,000 compounds; about 2,800 (0.78%) were called active. Shown is part of a subset that was picked to be rich in actives. Values without a mark were called inactive. Cut-off read from the data, not from the text of the source: active = inhibition above about 26%; inactive = the rest.
# Test system: Nicotinate-nucleotide adenylyltransferase NadD (Staphylococcus aureus N315)
# Assay: S. aureus NadD enzyme activity blockers – biochemical, colorimetric, uHTS, primary screen (AID 602399)
# Conditions: purified NadD enzyme, colorimetric absorbance read-out; at 20 µM; active compounds read high
row,SMILES,inhibition
1,O=[N+]([O-])c1cc(Cl)cc(/C=N/NC(=S)Nc2cc(S(=O)(=O)N3CCOCC3)ccc2Cl)c1O,47.9% (active)
2,COc1cccc(CN(C)C(=O)CC[C@H]2O[C@@H](n3cnc4c(NC(=O)c5ccccc5)ncnc43)[C@H](O)[C@@H]2O)c1,-1.41%
3,COC(=O)c1ccc(/C=N/OCC(=O)Nc2cc(F)ccc2F)cc1,-3.44%
4,O=C(Nc1ccccc1)c1cc2ccccc2[nH]1,1.14%
5,CCCCC[C@H](C)N1C[C@@H](COCc2ccccc2)Oc2cc(N3CCC[C@@H]3CO)ccc2S1(=O)=O,1.75%
6,CCN(CC)S(=O)(=O)c1cccc(-c2n[nH]c(=S)n2/N=C/c2ccc(C(=O)OC)cc2)c1,24.3%
7,COC(=O)c1ccc(COc2ccc(/C=C/C(=O)c3ccc(OC)c(CSCC(=O)O)c3)cc2OC)cc1,20.9%
8,C/C(CC(C)C)=N\Oc1nc(C)cc(C)n1,-5.32%
9,Cc1ccnc2nc(C(=O)Nc3nnc(-c4ccccc4)o3)nn12,-3.89%
10,COc1ccc(-c2ccc3[nH]c4c(c3c2)CCN2C[C@H]3[C@H](C)ON(C)[C@H]3C[C@@H]42)cc1,-7.97%
11,c1ccc2c(c1)OC1OC2Oc2ccccc21,-4.86%
12,O=C(NCc1ccccc1Cl)c1ccc2c(=O)n(CC3CCCO3)c(=S)[nH]c2c1 (stereo unspecified),-3.54%
13,CCOC(OCC)c1ccc(/C=C\c2nccc(N)n2)cc1,-3.79%
14,CC(C)(C)c1ccc(C(=O)N2CCC(C(=O)N3CCCCC3)CC2)cc1,-0.861%
15,C=CCOc1ccccc1NC(=O)CN1C(=O)CNC1=O,-2.12%
16,Cc1ccc(-c2nc(-c3cccnc3)sc2CC(=O)Nc2ccc(C)c(Cl)c2)cc1,30.9% (active)
17,CC(=O)c1c(C)n([O-])c2ccccc2[n+]1=O,4.16%
18,COc1ccc(C(=O)/C=C/c2ccc(-c3ccccc3)cc2)cc1CSCC(=O)O,42.8% (active)
19,Cc1noc(NS(=O)(=O)c2ccc(NC(=O)c3oc4ccc(F)cc4c3C)cc2)c1C,0%
20,C/C(=N\NC(=O)COc1c(C)cccc1C)c1cccs1,-5.85%
21,CCCCCCc1cc2cc(-c3nnc(-c4ccccc4)o3)c(=O)oc2cc1O,87.5% (active)
22,CC1=CC(=O)C=CC1(C)C(Cl)(Cl)Cl (stereo unspecified),4.28%

row,SMILES,inhibition
1,CCOC(=O)CC1COCCN1C(=O)c1cc(COc2ccc(F)c(F)c2)on1 (stereo unspecified),-4.39%
2,Cc1c(OC(C)C(=O)NCC2CCC(C(=O)O)CC2)ccc2c1oc(=O)c1ccccc12 (stereo unspecified),4.05%
3,O=[N+]([O-])c1ccccc1/C=N/n1c(COc2ccccc2)n[nH]c1=S,4.33%
4,CCOC(=O)c1ccccc1N1C(=O)C2Sc3[nH]c(=O)sc3C(/C=C/c3ccccc3)C2C1=O (stereo unspecified),42.2% (active)
5,Cc1c(OC(C)C(=O)N[C@@H](Cc2ccccc2)C(=O)O)ccc2c3c(c(=O)oc12)CCCC3 (stereo partly specified),3.9%
6,CCC(c1nnnn1Cc1ccco1)N(Cc1cc2cc(OC)ccc2[nH]c1=O)C1CCCCC1 (stereo unspecified),31.2% (active)
7,COC(=O)CCCC1=CC2=C(c3ccccc3)C(=O)C(C)(OC(=O)C3CCCC3)C(=O)C2=CN1c1ccc(OC)cc1 (stereo unspecified),6.8%
8,COC(=O)c1cn(C)c2ccc(S(=O)(=O)N3CC(C)CC(C)C3)cc2c1=O (stereo unspecified),0.79%
9,Cc1c2cnn(CC(=O)NCc3ccccn3)c(=O)c2c(C)n1Cc1ccc(Cl)cc1,0.351%
10,CC1(C)OC(=O)C2=C(C[C@@H](C3CC3)O[C@H]2c2ccc(Cl)cc2)O1,-7.37%
11,CCCn1c(C(C)Nc2nc(-c3ccc(C)cc3)cs2)nc2cc(Cl)c(N3CCCCC3)cc21 (stereo unspecified),30.3% (active)
12,O=c1oc(-c2ccccc2NS(=O)(=O)c2ccc(Cl)cc2)nc2ccccc12,10.9%
13,Nc1ccc(Cl)c(S(=O)(=O)Nc2ccccc2Cl)c1,6.19%
14,CC(C)c1nnc(NC(=O)CCC(=O)N2CCN(c3cccc(Cl)c3)CC2)s1,1.72%
15,COC(C[C@@H]1O[C@@H]1C(=O)[C@@H](C)OCc1ccccc1)OC,-1.07%
16,Cc1ccc(NC(=O)c2sc3nc(N)c(C#N)cc3c2N)cc1,12.7%
17,O=C(COc1ccc(/C=N/NC(=O)c2ccc(O)cc2)cc1)Nc1ccc([N+](=O)[O-])cc1,71.1% (active)
18,CCCCCCN1C[C@@H](O)[C@H](n2cc(COC(=O)c3ccccc3)nn2)C[C@@H]1c1ccc(Cl)cc1,7%
19,O=C(CCN1CCCCC1)N=Nc1c(O)[nH]c2ccccc12,-5.32%
20,O=C(c1ccccc1)N1CCN(C(=O)c2cc3nc(-c4ccccc4)cc(C(F)(F)F)n3n2)CC1,2.29%
21,Cc1cccc(C)c1-n1nnnc1C1(C)CCC(=O)N1CCOc1ccccc1 (stereo unspecified),-5.82%
22,COc1ccc(C(=O)NNc2cc(C)nc(NNC(=O)c3ccc(OC)cc3)n2)cc1,3.2%

row,SMILES,inhibition
1,CS(=O)(=O)N(CC(=O)N1CCCCCC1)c1cccc(Cl)c1Cl,-9.97%
2,Cc1cc(C)cc(N(CC(=O)Nc2c(C)n(C)n(-c3ccccc3)c2=O)S(C)(=O)=O)c1,0.515%
3,O=C1N(Cc2ccc3c(c2)OCO3)c2ccccc2C1(O)c1c[nH]c2ccccc12 (stereo unspecified),34.1% (active)
4,CC(=O)C1=C(C)NC(C)=C(C(C)=O)C1c1cn(-c2ccccc2)nc1-c1cccs1,11.6%
5,O=C(O)c1ccc(COCC(F)(F)F)cc1,57.7% (active)
6,Clc1ccccc1CSc1nnc(-c2ccco2)c(-c2ccco2)n1,29.3% (active)
7,CCOc1ccc(S(=O)(=O)N2CCCCC2)cc1NC(=O)CN1CCCC1c1cccs1 (stereo unspecified),5.31%
8,Cc1cc(Br)cn2c(Cc3ccsc3)c(-c3ccc(C#N)cc3)nc12,-0.162%
9,C=CCc1cccc2cc(C(=O)N3CCN(C(=O)OCC)CC3)c(=O)oc12,-4.59%
10,CCOC(=O)C(Sc1ncc(C#N)c(N)n1)C(C)C (stereo unspecified),2.12%
11,O=Cc1cn(-c2ccccc2)nc1-c1ccccn1,-0.605%
12,COc1cc(C(=O)Nn2c(O)c(C3=c4ccccc4=NC3=O)sc2=S)ccc1O,9.44%
13,O=C1Nc2ccc(Br)cc2/C1=N/N=C/C1=C(N2CCOCC2)C(=C\c2ccccc2)/CC1,30.5% (active)
14,COc1cc(-c2noc(C3CCCN(S(=O)(=O)c4cccc(Cl)c4)C3)n2)cc(OC)c1OC (stereo unspecified),-12.5%
15,O=C(NCCc1cccc(F)c1)C1CC(O)CN1C(=O)Nc1ccccc1 (stereo unspecified),0.207%
16,Cc1ccc2nc(SCC(=O)N3CC(C)OC(C)C3)nc(=O)n2c1 (stereo unspecified),-2.71%
17,Nc1cccc(-c2cc(-c3ccccc3)nc(-c3cccc(N)c3)n2)c1,13.8%
18,CN(C)c1nc(N)nc(Cn2nnc(-c3ccc(C(F)(F)F)cc3)n2)n1,-3.29%
19,CCOc1ccc(S(=O)(=O)N(CC(=O)NCC(F)(F)F)Cc2ccco2)cc1,-2.92%
20,CC1=CC2=NC(=O)/C(=C/c3coc4ccccc4c3=O)C(=N)N2O1,-6.03%
21,Cc1ccc(Cl)cc1N1CCN(C(=O)c2cccc3c(=O)c(C)c(-c4ccccc4)oc23)CC1,4.56%
22,COc1ccccc1/C=C/C=N/n1c(-c2ccc(Cl)cc2Cl)n[nH]c1=S,28% (active)

row,SMILES,inhibition
1,Cc1c(CCC(=O)N[C@@H](CC(C)C)C(=O)O)c(=O)oc2c(C)c3oc4c(c3cc12)CCCC4,-0.714%
2,FC(F)(F)c1ccnc(Oc2ccc(C3=NCCS3)cc2)c1,-2.78%
3,Cc1noc(C)c1S(=O)(=O)N(C)C[C@H]1Oc2ccc(NC(=O)C3CCCCC3)cc2C(=O)N([C@H](C)CO)C[C@@H]1C,-4.63%
4,Cc1nc(CC(=O)NNS(=O)(=O)c2ccc(F)c(Cl)c2)cs1,-1.28%
5,C=CCOc1cccc(C2C(C(=O)c3ccc(C)o3)=C(O)C(=O)N2c2nnc(C)s2)c1 (stereo unspecified),12.2%
6,NC(=O)c1ccc(NC(=O)COC(=O)c2c3c(nc4ccccc24)/C(=C\c2ccc4c(c2)OCO4)CCC3)cc1,55.2% (active)
7,CC(=O)NC(Cc1c[nH]c2ccccc12)C(=O)NCCc1ccccc1 (stereo unspecified),-5.17%
8,Cc1ccc(S(=O)(=O)c2cc3c(=O)n4cccc(C)c4nc3n(CCc3ccccc3)c2=N)cc1C,-1.62%
9,Cc1nc(N2CCN(c3ccccn3)CC2)c2c(C)c(C(=O)Nc3ccc(F)c(Cl)c3)sc2n1,29.5% (active)
10,Cc1c2cnn(-c3ccccc3)c(=O)c2c(C)n1CCCC(=O)N1CCN(C)CC1,4.17%
11,Cc1ccccc1OCC(=O)N(Cc1cccc(F)c1)C1CCS(=O)(=O)C1 (stereo unspecified),-3.33%
12,Cc1ccc2nsnc2c1S(=O)(=O)N1CCCC1C(=O)O (stereo unspecified),-6.81%
13,CC(=O)NS(=O)(=O)c1ccc(N/C(N)=N/c2nc(C)cc(C)n2)cc1,4.03%
14,Cc1nn2c(c1-c1ccccc1)N=C(c1ccco1)CC2c1ccccc1 (stereo unspecified),35.5% (active)
15,CN(C)c1nc(=Nc2cccc(Cl)c2)ss1,3.08%
16,CC(=O)N1c2ccc(S(=O)(=O)N3CCC(C(=O)NC4CCCCC4C)CC3)cc2CC1C (stereo unspecified),1.28%
17,CC(Sc1nncn1C)C(=O)NCCC1=CCCCC1 (stereo unspecified),-5.51%
18,COc1ccc(OC)c(C(=O)c2coc3ccc(OC)cc23)c1,-4.74%
19,Cc1ccc(C(=O)COC(=O)CCN2C(=O)C3C4CCC(C4)C3C2=O)cc1C (stereo unspecified),4.2%
20,CCOC(=O)C1=CCC(c2ccc(F)cc2)N(S(=O)(=O)c2ccc(C)cc2)C1 (stereo unspecified),-6.49%

# Reference: PubChem BioAssay AID602399 (Sanford-Burnham Center for Chemical Genomics, 2012)
